# The OligoGym collection
# Molecular target: TELO2
# Assay: pooled miR-30 sensor sort-seq; sequence = guide strand
# Conditions: shRNA
# Also: reference of the scale not given here.
row,Sequence,sensor-assay potency score (higher = more potent)
1,TTCTTGTTCTTCACCACCAGGT,-0.407
2,TAGGCATCGATGTGGAAGCGAA,-1.36
3,TTCTGGGTCATCACAAACTGGG,-0.844

# Molecular target: TFAP4
# Assay: as above
# Conditions: shRNA
row,Sequence,sensor-assay potency score (higher = more potent)
1,TTCACGATGACAGCTCGCCGCT,-1.34
2,TTGGCAAGGCTACAGAGCCCTC,-1.54
3,TTCTCTCCGTCTGTGTGGGGGA,-0.652
4,TTCGTCCTTGTCCTCTGCCCGC,-1.28
5,TTGAGGGACTGGAATCCCGCGT,-0.113
6,TTCCCGCTCCAGCTTCTCCTGG,-1.47
7,TGCTGAGCTTCTCTCCGTCTGT,-0.432
8,TTGCTGTTGGCGATCTCCCGCC,-0.484
9,AATCACCTTGAGCTTTTCCGGG,-1.02
10,TCGTCCTCCCAGATGTCCGGGG,-0.989
11,ATCACCTTGAGCTTTTCCGGGT,-0.563
12,TACATGTGGGCCTCCAGCGAGC,-1.01

# Molecular target: TFEB
# Assay: as above
# Conditions: shRNA
row,Sequence,sensor-assay potency score (higher = more potent)
1,TCATTGATGTTGAACCTTCGTC,-0.00793
2,TTGATGTTGAACCTTCGTCTCC,-0.765
3,AAGGACATCGTCCAGACGCATA,-1.55
4,TTGTTGGTCATCTCCAGGCGGC,-1.28
5,TTGCAGGTCCTTCTGCATCCTC,-1.28
6,TCTCCTTTCAATTAAGTTGTGA,-0.161
7,TAGCGTGTTGGGCATCTGCATT,-1.17
8,TAGCAGTGAGTCGTCCAGGAGC,-1.35
9,ATCTGTGAGCTCTCGCTTCTGG,-0.356
10,TACACATTCAGGTGGCTGCTGG,-0.605
11,TTCGCTAGGCAGCTCCTGCTTC,-0.419

# Molecular target: TFPI2
# Assay: as above
# Conditions: shRNA
row,Sequence,sensor-assay potency score (higher = more potent)
1,TGTCGTAGTAGTAACGGAGAAG,-1.18
2,TACCTGTCGTAGTAGTAACGGA,-0.941
3,TAGGTGAAAGCATCACAGGTTC,-0.157
4,TTTATATCTTATGCATTGCAAG,-1.47
5,TCTCACAAACAGTTGAACCATA,-1.02
6,TTATTCTTCAGATACAACCATA,-1.04
7,TATAGGTGAAAGCATCACAGGT,-0.811
8,TCATCTTTTGGACTGTAGCAAA,-1.13
9,TTGTATTAATAAAAACTGGTGA,-0.407
10,TACAAGTAGCTTCATCTGGAAA,-1.17
11,TTAGATTAAAGAAATACTTTTC,-0.873
12,TTGGATTAAAATAATAGCGAGT,-0.659
